Assay results from PubChem BioAssay (NCI).
The panel holds about 83,000 compounds, 20% with a hit somewhere; the sample as a whole holds those more often.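 Cells were grown in 96-well plates and exposed to the test compound at a single concentration for 48 hours; results are reported as percent growth, with values below 10 considered active.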 Calls of active or inactive are those of the source.

tested on: HL-60(TB) leukemia; test: NCI-60 one-dose screen, 48 h (100 = growth as untreated, 0 = no growth, -100 = all killed); conditions: 10 µM unless noted

SMILES	growth
CC(C)(O)c1cn(CCCCN2C(=O)C(=O)c3ccccc32)nn1	97.8% (inactive)
CCN1C(=O)N(CC)C2C1NN=c1s/c(=C\c3ccc(Br)cc3)c(=O)n12 (stereo not given)	-30.5% (active)
O=C(O)c1ccc2c(c1Cl)C(=O)c1ccccc1C2=O	56.6% (inactive)
Fc1cnccc1-c1nc2ccc3[nH]ncc3c2c2c1CCCC2	16.9% (inactive)
O=[N+]([O-])c1ccc(N=Nc2ccccc2)cc1	67.1% (inactive)
N#CC[C@H](C1CCCC1)n1cc(-c2ncnc3[nH]ccc23)cn1	97.7% (inactive)
N#CN1CC[C@H](C(=O)Nc2ncc(-c3ccncc3)s2)C1	-28.5% (active)
CC(C)CCC[C@@H](C)[C@H]1CCC2C3=CCn4c(=O)ccc(=O)n4C3CC[C@@]21C (stereo not given in full)	-43.3% (active)
C=C(CNCCO)[C@@H]1CC[C@]2(CO)CC[C@]3(C)[C@H](CC[C@@H]4[C@@]5(C)CCC(NCCO)C(C)(C)[C@@H]5CC[C@]43C)[C@@H]12 (stereo not given in full)	66.2% (inactive)
CC1(C)NC(=O)c2[nH]c3c(Cl)c(Cl)ccc3c2C1C#N (stereo not given)	65.4% (inactive)
Cc1nonc1-c1ccc2c(c1)OCO2	86.9% (inactive)
CN(C)c1ccc(CNCCO)cc1	96.1% (inactive)
Nc1cccc2c(=S)c3ccccc3[nH]c12	107% (inactive)
CC(=O)Nc1nccs1	103% (inactive)
Cc1ccc(-n2nc3c(c(C#N)c2=O)CC(c2ccccc2[N+](=O)[O-])C([N+](=O)[O-])=C3O)cc1 (stereo not given)	91.6% (inactive)
c1coc(CNc2ccnc(Nc3ccc(OCCN4CCCCC4)cc3)n2)c1	74.6% (inactive)
COc1ccc(/C=C/C(=O)N2CCC(O)CC2)cc1OC1CCCC1	101% (inactive)
Cc1c(C(=O)Nc2nc(-c3ccccc3)cs2)nnn1-c1ccccc1Br	36.9% [50 µM] (inactive)
Cc1ccc(C(=O)N/N=C/c2cccc(Oc3ccccc3)c2)cn1	9.21% (active)
Cn1c2ccccc2c2ssc(=S)c21	43.5% (inactive)

SMILES	growth
COc1cc(C(=O)/C=C/c2ccc3nc(-c4cc(F)cc(F)c4)sc3c2)cc(OC)c1OC	60.1% (inactive)
COc1ccc(-n2c(COc3ccc(F)cc3)n[nH]c2=S)cc1	126% (inactive)
C=C(C)[C@@H]1CC[C@]2(C(=O)N3CCNCC3)CC[C@]3(C)[C@H](CC[C@@H]4[C@@](C)(CCC(=O)N5CCNCC5)[C@H](C(=C)C)CC[C@]43C)[C@@H]12	61% (inactive)
CNC1=CC(=O)c2c(C(=O)OC)c(C)[n+]([O-])c(C)c2C1=O	29% (inactive)
COc1cc(-c2cc3cnccc3c3nc(N)c4ccncc4c23)cc(OC)c1OC	40.4% (inactive)
COC(=O)c1ccc(NC(=O)CCl)cc1	81.6% (inactive)
CC(=O)Nc1ccc(C=Nc2ccc3ccccc3c2)cc1	107% (inactive)
N/C(=N\N=C\c1ccc2c(c1)OCO2)N/N=C\c1ccc2c(c1)OCO2	80% (inactive)
CC1=CC(C)(C)Nc2ccc(Cc3ccc4c(c3)C(C)=CC(C)(C)N4)cc21	122% (inactive)
COc1cc(F)c(/C=C/c2cc(/C=C/c3cc(OC)c(OC)cc3F)on2)cc1OC	85.2% (inactive)
CCN(CC)CCC(CNc1c2ccc([N+](=O)[O-])cc2nc2cc(OC)c(OC)cc12)c1ccccc1 (stereo not given)	-15.9% (active)
O=C(Nc1cc(=O)[nH]c(=O)[nH]1)C(Cl)Cl	99.4% (inactive)
CCC(=O)C(CC)c1cccc(OC)c1 (stereo not given)	97.5% (inactive)
CCOC(=O)c1nnn(-c2ccccc2)c1C1=CN(C)CCC1	84.4% (inactive)
NC(=O)c1ccc(Br)o1	96.8% (inactive)
Nc1c(C(=O)c2ccc(Cl)cc2)sc(Nc2ccccc2)c1-c1nc2ccccc2s1	69.6% (inactive)
N#Cc1cc(-c2cc3ccccc3o2)oc1N	-49.3% (active)
N#C/C(=C1C=C/C(=N/O)C(Cl)=C/1)c1ccc(Cl)cc1	61.1% (inactive)
N#CSCc1c(Cl)cccc1Cl	88.9% (inactive)
COc1ccccc1NC(=O)OCC12COCN1COC2	102% (inactive)
